Most compounds without a hit are left out; they make up all but 10% or so of the library.
BAZ2B inh: inhibitors of human BAZ2B bromodomain. Q9UIF8. AlphaScreen BAZ2B-H3K14Ac peptide displacement. Potency, µM (highest dose often 114 µM), without a hit: at the top dose activity change, negative = inhibition, usual class: inhibitors. 360,000 compounds, 4.4% hits. AID 504333; further: on the % scale 0 is the no-effect control and ±100 the full control effect; nearly all actives have a fitted effect of over 60% in size
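AlphaScreen displacement: compounds (up to 110uM) incubated 30 min at room temperature with a preformed 50 nM BAZ2B/50 nM biotinylated H3K14Ac peptide complex in PBS pH 7.4 with Tween-20. Donor and acceptor beads at 10 ug/mL final added, 20 min light-protected before reading.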
HP1b chromo inh: HP1-beta chromodomain-methylated histone interaction inhibition; AlphaScreen HP1-beta / biotin-H3K9me3 peptide binding; Potency, µM (doses to about 114 µM), without a hit: at the top dose activity change, negative = inhibition, hits mostly inhibitors; 390,000 compounds, 0.56% hits; further: nearly all actives have a fitted effect of over 70% in size
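AlphaScreen: HP1-beta (50 nM) preformed 30 min with biotin-H3(1-18)K9me3 peptide (50 nM) in PBS pH 7.4, 0.01% Tween-20. Compound added for 30 min at RT, then streptavidin donor/nickel chelate acceptor beads (10 ug/mL) for 30 min.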
L3MBTL1 block: inhibitors of human L3MBTL1. 230,000 compounds, 0.66% hits. AlphaScreen L3MBTL1–H3K9me1 peptide binding. Q9Y468. AID 485360. Potency, µM (titrated, usually from 57.1 µM), for the others: at the highest dose activity, negative = inhibition, hits mostly inhibitors; further: on the % scale 0 is the no-effect control and ±100 the full control effect; nearly all actives have a fitted effect of over 60% in size
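L3MBTL1 50 nM + b-AHA-H3(1-15)K9me1 75 nM, 30 min RT; compound added, 30 min RT; streptavidin donor/Ni-chelate acceptor beads 10 ug/mL each final, 30 min RT dark; AlphaScreen read.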
G9a inh: blocks human histone lysine methyltransferase G9a; Potency, µM (titrated, usually from 102 µM), inactives show at the top dose activity, negative = inhibition, hits mostly inhibitors; G9a H3K9 monomethylation, AlphaScreen, 2 h; 350,000 compounds, 8.8% hits; Q96KQ7; further: on the % scale 0 is the no-effect control and ±100 the full control effect; nearly all actives have a fitted effect of over 75% in size
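G9a (20 nM) preincubated 15 min RT with compounds, then 500 nM biotinylated H3K9 peptide and 20 uM SAM added; 2 h RT reaction. Monomethyl-H3K9 product detected by AlphaScreen with anti-H3K9me1 antibody, streptavidin donor and anti-rabbit IgG acceptor beads.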
JMJD2A Tudor inh: JMJD2A Tudor domain (human) inhibition; O75164; AlphaScreen JMJD2A-Tudor / H3K4me3 peptide binding; Potency, µM (series often up to 114 µM), without a hit: top-dose activity change, negative = inhibition, most hits filed as inhibitors; 390,000 compounds, 4.4% hits; further: on the % scale 0 is the no-effect control and ±100 the full control effect; nearly all actives have a fitted effect of over 50% in size
GLS inh: glutaminase GLS (human) inhibition; 410,000 compounds, 0.21% hits; Potency, µM (series often up to 45.5 µM), inactives show top-dose activity change, negative = inhibition, actives largely listed as inhibitors; O94925; GLS enzymatic activity, qHTS titration; AID 624170; further: on the % scale 0 is the no-effect control and ±100 the full control effect
Target sequence (O94925 whole entry, looked up): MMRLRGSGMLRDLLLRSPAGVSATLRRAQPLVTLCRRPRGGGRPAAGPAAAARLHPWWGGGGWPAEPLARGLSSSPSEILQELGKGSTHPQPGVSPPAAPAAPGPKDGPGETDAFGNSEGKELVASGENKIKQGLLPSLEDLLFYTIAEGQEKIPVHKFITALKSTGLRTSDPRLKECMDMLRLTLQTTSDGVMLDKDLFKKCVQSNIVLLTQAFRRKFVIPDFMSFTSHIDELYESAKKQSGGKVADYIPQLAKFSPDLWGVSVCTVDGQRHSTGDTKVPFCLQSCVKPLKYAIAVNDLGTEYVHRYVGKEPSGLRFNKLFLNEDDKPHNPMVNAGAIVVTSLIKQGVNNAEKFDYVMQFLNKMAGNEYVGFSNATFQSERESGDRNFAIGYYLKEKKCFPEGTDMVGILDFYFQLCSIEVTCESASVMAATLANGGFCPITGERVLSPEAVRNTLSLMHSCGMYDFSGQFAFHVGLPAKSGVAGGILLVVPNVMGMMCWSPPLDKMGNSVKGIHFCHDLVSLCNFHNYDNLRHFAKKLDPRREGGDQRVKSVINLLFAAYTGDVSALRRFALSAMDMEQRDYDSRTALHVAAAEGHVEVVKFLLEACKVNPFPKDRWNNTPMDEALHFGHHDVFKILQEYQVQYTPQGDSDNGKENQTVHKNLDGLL
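Coupled fluorescence readout: glutamate oxidase/HRP/Amplex Red detect glutamate formed by hKGA from L-glutamine (1 mM solution added). Buffer 45 mM KH2PO4 pH 8.2, 0.02% Tween-20; reads at t0 and 30 min RT.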
Numbers without * were called inactive; ? = inconclusive; / = not tested or not shown; [ ] = remark or other dose. The call rests on the fitted dose curve; in most records, active means well fitted curve in the direction sought with a large enough effect; inconclusive means small, poorly fitted or top-dose-only effect, or another doubt; inactive means no such curve, though single readings can be large; an effect the other way counts as inactive or inconclusive. Potency means the concentration at half of the fitted maximal effect.

SMILES | BAZ2B inh | HP1b chromo inh | L3MBTL1 block | G9a inh | JMJD2A Tudor inh | GLS inh
Cn1cnc2cc(NCc3cccs3)ccc21 | -30% | 1% | / | ? | -34% | -14%
CC1CCc2c(sc3ncnc(SCC(=O)c4ccccc4)c23)C1 (stereo not given) | 4% | 8% | -11% | 18%[59 µM] | 0%[11.4 µM] | -1%
COC(=O)Nc1ccc(NC(C)=O)cc1 | 4% | 18% | 4%[11.4 µM] | 8%[59 µM] | -11% | -7%
N#Cc1nc(-c2ccc(OCc3ccc(Cl)cc3)cc2)oc1N1CCCC1 | / | 22%[57 µM] | / | / | 1%[57.1 µM] | /
COC(=O)c1cccc(NC(=O)c2ccco2)c1 | -5% | 26% | -3% | -2%[59 µM] | -13% | 4%
O=C(O)c1cc(N/N=C/c2c[nH]c3ccccc23)ccc1Cl | ? | -36% | / | 45µM* | ? | 14µM*
c1ccc2c(c1)Nc1cc3ccccc3cc1O2 | / | 18% | / | / | -15% | 12%
Cc1nnc(NC2=NCCC2)o1 | 79µM* | 41% | -1% | 9%[12.7 µM] | 1% | -12%
Cc1ccc(C)c(N2CCN(S(=O)(=O)c3ccc(F)c(C(=O)Nc4ccc(Cl)cc4Cl)c3)CC2)c1 | 1% | 25% | / | 5%[59 µM] | -15% | -17%
CCOc1ccc(-c2nc(C#N)c(N3CCN(CC)CC3)o2)cc1 | ? | -8% | -12% | 50µM* | ? | 4%
Cc1ccc(NC(=O)CSc2nnc(-c3ccccc3Br)o2)cc1C | -5% | 15% | 8% | 10µM* | -17% | 0%
c1ccc(CSc2ccc(-c3ccccn3)nn2)cc1 | 6.3µM* | 27% | / | -39% | 7.9µM* | 2%
CCOc1ccc(-c2nnc(SCC(=O)Nc3ccc4c(c3)c3ccccc3n4CC)n2N)cc1 | 71µM* | 2% | -9% | ? | ? | -4%
COCCCNC(=O)COc1ccc(Br)cc1Cl | -5% | 27% | 7% | 20%[59 µM] | -6% | 1%
O=C(Nc1c(C(=O)c2ccccc2)oc2ccccc12)c1cc(=O)c2ccccc2o1 | 1% | 42% | / | 1%[59 µM] | 0% | -1%
O=C(Nc1ccc(-c2ccc([N+](=O)[O-])cc2)cc1)c1ccccc1F | -11% | 22% | 4% | 50µM* | -6% | -3%
COc1cc(/C=N/NC(=O)c2nnn(-c3nonc3N)c2-c2cccs2)ccc1O | -21% | 33% | / | 53% | -35% | 25%
Cc1nc(NC(=O)CN2CCCCC2)sc1C(=O)N(C)C | -27% | 8% | -1% | 79µM* | -32% | -3%
O=C1OC2(CCCCC2)OC(=O)C1=CNc1nccs1 | -22% | 32% | 10% | 50µM* | -12% | 34%
Cc1cccc(N(CC(=O)NC2CCCC2)C(=O)CS(=O)CC(=O)Nc2ccc3c(c2)OCO3)c1C (stereo not given) | -11% | 33% | -4% | 7.9µM* | -12%[57.1 µM] | 1%
O=C(CN1CCCCCC1)Nc1ccccc1F | 56µM* | ? | 4% | 8.9µM* | 2.2µM* | 20%
NS(=O)(=O)c1ccc2c(c1)C1C=CCC1C(C1CC=CCC1)N2 (stereo not given) | 50µM* | -20% | / | ? | ? | -1%
CCN(CC)c1ccc(/C=N/NC(=O)CNC(=O)C2COc3ccccc3O2)c(O)c1 (stereo not given) | -32% | -15% | / | 18µM* | 50µM* | ?
COc1ccc(NC(C)=O)cc1NC(C)C(=O)Nc1cccc2ccccc12 (stereo not given) | -32% | 19% | / | 50µM* | -32% | 32%
CN1CCN(C(=O)CCC(=O)O)CC1 | -20% | 68% | / | / | 6%[11.4 µM] | -5%
SMILES | BAZ2B inh | HP1b chromo inh | L3MBTL1 block | G9a inh | JMJD2A Tudor inh | GLS inh
COc1cc(NC(=O)c2cc(-c3cccc(Cl)c3)on2)c(OC)cc1Cl | -7% | 13% | / | -9%[59 µM] | -3% | 1%
COc1ccc(Cl)cc1NCc1nnc2n1CCCCC2 | 19% | 41%[57 µM] | / | -2%[59 µM] | -4% | 34%
Cc1ccc(Cl)cc1N1CCN(C(=O)CSc2ccsc2[N+](=O)[O-])CC1 | 50µM* | -6% | ? | 50µM* | ? | -1%
COc1cccc(C(=O)Nc2nc3nc(C)c(C)c(=O)n3[nH]2)c1 | ? | 19% | / | ? | 89µM* | -11%
O=C1c2ccccc2C(=O)C1c1ccc(Br)cc1 | ? | -19% | / | ? | ? | -7%
OCC1(CCOc2ccccc2)CCN(Cc2ccccc2C(F)(F)F)CC1 | -6% | 43% | 2% | 2% | -1% | 9%
Cc1ccc(-c2nn(-c3ccc(F)cc3F)c3c2cnc2c(F)cccc23)cc1 | -14% | 34% | / | 13%[59 µM] | -16% | -5%
Cc1cc(CN(C)C(=O)CC2C(=O)NCCN2Cc2c(F)cccc2Cl)n[nH]1 (stereo not given) | 33% | 24% | -2% | 40µM* | 9% | -12%
O=C(Oc1ccc(=O)[nH]n1)c1ccccc1 | / | / | / | / | / | 12%
COc1ccccc1/C=C/c1nc(S(=O)(=O)c2ccccc2)c(N(C)C)o1 | 71µM* | 69% | / | 35µM* | ? | -9%
Cc1c(/C=N/NC(=O)CNc2ccccc2)c2ccccn2c1C(=O)c1ccc(Cl)cc1 | -5% | -3% | -3% | -19% | -14% | 12%
CC(C)c1nc(Cl)c(C#N)c2c1CSC(C)(C)C2 | 3% | 15% | 5% | -5% | 7% | 7%
Cc1cc(C)cc(NC(=S)NCc2ccc3[nH]c4c(c3c2)CCCC4)c1 | 32µM* | ? | -29% | ? | 50µM* | 4%
CCCC[C@]12Cc3cc(C#N)ccc3C(O1)c1c(c3cc(F)ccc3oc1=O)O2 | 3%[22.9 µM] | / | / | / | / | /
CCCCCCOc1ccc(C(=N)N(CCCC)CCCC)c2ccccc12 | / | / | / | ? | / | -3%
c1ccc(Nc2nc(N3CCNCC3)nc(N3CCOCC3)n2)cc1 | -11% | -21% | 0% | -30%[59 µM] | -28% | 7%
Cc1ccc(-n2c(O)c(/C=N/Nc3ccc(S(=O)(=O)N4CCOCC4)cc3[N+](=O)[O-])c3ccccc3c2=O)c(C)c1 | 13µM* | 4µM* | ? | 8.9µM* | 28µM* | 9%
Cc1ccccc1NC(=O)c1c(C)oc2ccc(O)c(CN3CCCC(C)C3)c12 (stereo not given) | -24% | 36% | / | -1%[59 µM] | -16% | 19%
O=C(NCCSc1c[nH]c2ccccc12)c1ccc(Br)o1 | -10% | 15% | -12% | 79µM* | -12% | -2%
CCc1ccc2oc(C(=O)NCC(c3ccc(Cl)cc3)N3CCOCC3)c(C)c2c1 (stereo not given) | -14% | 50% | / | -21%[59 µM] | -4% | 2%

Screening data as filed in PubChem BioAssay.
